Screens (PubChem)
KDM5B inh: KDM5B demethylase inhibition | KDM5B demethylase, FDH-coupled NADH fluorescence (FDH is formaldehyde dehydrogenase) | actives 2.6% (n = 220,000) | Potency, µM (series often up to 57.7 µM), most hits filed as inhibitors | Q9UGL1; also: potency is read from the fitted curve at half-maximal effect; 0% is about no effect; nearly all actives have a fitted effect of over 70% in size
Target sequence (Q9UGL1 whole entry, looked up): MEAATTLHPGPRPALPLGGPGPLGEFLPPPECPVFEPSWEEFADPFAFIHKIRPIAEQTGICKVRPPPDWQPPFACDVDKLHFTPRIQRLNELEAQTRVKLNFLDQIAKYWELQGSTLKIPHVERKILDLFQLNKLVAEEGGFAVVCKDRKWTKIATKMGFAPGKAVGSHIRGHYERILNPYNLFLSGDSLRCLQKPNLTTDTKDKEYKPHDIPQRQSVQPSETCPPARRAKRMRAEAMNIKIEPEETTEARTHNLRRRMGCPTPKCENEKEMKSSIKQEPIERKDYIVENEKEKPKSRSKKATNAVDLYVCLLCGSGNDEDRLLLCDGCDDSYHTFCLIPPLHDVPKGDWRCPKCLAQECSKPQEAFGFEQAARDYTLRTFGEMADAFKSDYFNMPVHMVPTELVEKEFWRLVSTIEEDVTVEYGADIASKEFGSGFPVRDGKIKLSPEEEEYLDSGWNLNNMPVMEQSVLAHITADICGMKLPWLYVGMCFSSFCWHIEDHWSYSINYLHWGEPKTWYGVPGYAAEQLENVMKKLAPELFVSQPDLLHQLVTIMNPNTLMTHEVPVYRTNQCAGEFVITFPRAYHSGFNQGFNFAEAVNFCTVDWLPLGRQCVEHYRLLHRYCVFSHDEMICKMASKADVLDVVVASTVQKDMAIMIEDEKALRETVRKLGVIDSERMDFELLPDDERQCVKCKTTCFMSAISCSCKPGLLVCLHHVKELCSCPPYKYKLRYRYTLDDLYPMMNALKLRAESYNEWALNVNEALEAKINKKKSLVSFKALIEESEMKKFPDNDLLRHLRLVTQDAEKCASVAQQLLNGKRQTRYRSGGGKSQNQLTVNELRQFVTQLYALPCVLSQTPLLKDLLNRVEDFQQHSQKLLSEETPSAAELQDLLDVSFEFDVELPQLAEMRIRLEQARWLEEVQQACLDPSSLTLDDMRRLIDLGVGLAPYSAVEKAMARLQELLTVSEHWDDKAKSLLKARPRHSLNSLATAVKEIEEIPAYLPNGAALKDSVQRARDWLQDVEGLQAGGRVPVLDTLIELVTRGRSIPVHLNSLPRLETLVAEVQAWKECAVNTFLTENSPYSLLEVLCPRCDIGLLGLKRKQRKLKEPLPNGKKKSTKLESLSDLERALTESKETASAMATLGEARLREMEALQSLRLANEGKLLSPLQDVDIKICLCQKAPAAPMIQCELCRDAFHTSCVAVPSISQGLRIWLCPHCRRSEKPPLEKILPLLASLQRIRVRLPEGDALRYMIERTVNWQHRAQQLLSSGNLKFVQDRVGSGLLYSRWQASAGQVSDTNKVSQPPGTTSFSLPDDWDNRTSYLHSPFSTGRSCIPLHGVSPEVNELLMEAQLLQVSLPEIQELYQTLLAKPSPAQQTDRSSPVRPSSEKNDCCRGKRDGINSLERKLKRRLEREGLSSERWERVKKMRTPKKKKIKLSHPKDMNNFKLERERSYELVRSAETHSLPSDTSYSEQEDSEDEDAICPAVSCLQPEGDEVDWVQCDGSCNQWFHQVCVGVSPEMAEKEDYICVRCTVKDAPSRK
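Inhibition is measured as reduced NADH fluorescence generation from FDH coupling to formaldehyde release. Truncated KDM5BΔAP at 200 nM final acts on H3K4me3 peptide (12.5 µM in substrate mix) in pH 7.5 HEPES buffer with Tween-20, 30 min, room temperature.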
HEK293 viab: counter-screen for SNCA expression inhibitors: cell viability; actives 0.12% (n = 150,000); HEK-293-SNCA-luc viability, GF-AFC fluorescence, 24 h; Potency, µM (doses to about 57.1 µM), for inactives: top-dose activity change, negative = cytotoxicity, usual class: cytotoxic;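 also: potency is read from the fitted curve at half-maximal effect; 0% = DMSO-treated cells and -100% = medium-only wells without cells; nearly all actives have a fitted effect of over 30% in size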
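HEK-293-SNCA-luc cells (1500/well) plated 24 h, then exposed 24 h to a dilution series; GF-AFC added 30 min at 37C, fluorescence 405/540 nm; normalised to medium-only and DMSO wells, Hill fit.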
IP6K1 inhibitor: IP6K1 kinase inhibition. activity change, % (series mostly up to about 58 µM). Q92551. IP6K1 kinase, ADP-Glo luminescence, 2 h; active compounds read low. actives 0.81% (n = 140,000); in the data active = activity change below about -25%; also: % is scaled to controls: 0 for no effect and ±100 for the full control effect
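ADP-Glo luminescence measures ADP made by human IP6K1 during a 2 h RT reaction with ATP/IP6 (mix at 1.3 mM/130 uM); top library doses 57.5 and 19.1 uM final.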
SNCA expr inh: reduces expression of the alpha-synuclein gene. HEK-293 SNCA-luciferase knock-in, luminescence, 24 h. Potency, µM (titrated, usually from 57.2 µM), for the others: at the top dose activity change, negative = inhibition, most hits filed as inhibitors. actives 0.17% (n = 140,000);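 also: potency is read from the fitted curve at half-maximal effect; plate controls were DMSO cells for no effect and cell-free wells for full effect; nearly all actives have a fitted effect of over 45% in size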
* = called active by the depositor; i = inactive; u = inconclusive; x = not tested or not shown; ! = not confirmed by another sample; [ ] = dose if it differs, or a comment. Most compounds without a hit are left out; they make up all but 3% or so of the library. Unless noted, calls follow the shape of the dose curve; as a rule, active = well fitted curve in the direction sought with a large enough effect; inconclusive = small, poorly fitted or top-dose-only effect, or another doubt; inactive = no such curve, though single readings can be large; an effect the other way counts as inactive or inconclusive.

SMILES	KDM5B inh	HEK293 viab	IP6K1 inhibitor	SNCA expr inh
Cc1cc(C)cc(-c2ccc(CN3CCCC(NC(=O)Cc4ccccn4)C3)cc2)c1 (stereo unspecified)	x	-8%	3	-10%
COCC(=O)N1CCc2nc(C)nc(-c3ccc(OC)cc3)c2C1	32µM*	15%[87.6 µM]	12	24%[87.6 µM]
Cc1ncsc1CCNC(=O)c1ccc2nc(-c3ccccc3)cn2c1	25µM*	-1%	10	118%
O=C(CNC(=O)c1cccc(-c2ccsc2)c1)NCc1ccccc1Cl	x	-5%	8	u
Cc1cn2nc(C(=O)NCc3ccc(C(C)C)cc3)cc2c(N2CCCC2)n1	35µM*	2%	20	0%
O=C(NCc1ccccn1)c1ccc2nc(-c3cccnc3Cl)oc2c1	x	6%	10	44%
Oc1ccccc1CN[C@H]1[C@H](O)[C@@H](N2CCN(c3ccccc3)CC2)[C@@H]2OC[C@H]1O2	u	4%[87.6 µM]	6	9%[87.6 µM]
O=C(Cn1ccn2nc3c(c2c1=O)CCCCC3)Nc1cc(F)ccc1F	28µM*	5%	6	0%
C=CCOc1c(OC)ccc2c1CN(CC1CC1)C(=O)CCN2CC(O)COc1ccc(OC)cc1 (stereo unspecified)	x	x	-7	x
O=C(NCc1cccc(C(F)(F)F)c1)C1CCCN1Cc1ccc(-c2cncnc2)cc1 (stereo unspecified)	x	-6%	-2	-3%
COc1ccc(C(=O)N2CCC(C(NC(=O)c3ccccc3C)C(=O)NC(C)C(C)C)CC2)cc1 (stereo unspecified)	i	20µM*	10	-22%
Cc1ccc(C(=O)NC2CCN(c3cc(-c4cccs4)[nH]n3)C2)cc1F (stereo unspecified)	4µM*	u	1	-12%
CCC(=O)N1CCc2c(sc3ncnc(N4CCN(C)CC4)c23)C1	u	-5%	-3	8%
O=C(c1ccc(-c2ncc3cnc(-c4cccc(F)c4)cn23)cc1)N1CCc2cccnc21	u	25µM*	-17	28µM*
Cc1cc(-c2nc3ccncc3[nH]2)c(C)[nH]1	32µM*	4%[87.6 µM]	-4	74%[87.6 µM]
CC(C)CNc1nccc(C2(c3ccccc3Cl)CCNCC2)n1	22µM*	-14%	9	13%
Cc1nn(-c2ccccc2)c2c1C(C)N(C1CN(C(=O)c3ccc(Cl)nc3)C1)C2=O (stereo unspecified)	x	x	1	x
Cc1occc1-c1nc2ccncc2[nH]1	32µM*!	4%[87.6 µM]	2	12%[87.6 µM]
Cc1nnnn1CC(=O)NCc1cccnc1N(C)CCc1ccccn1	i	5%	12	-10%
COc1cccc(C(=O)N2CCN(c3nccc(Nc4ccccc4Cl)n3)CC2)c1	x	-5%	13	5%
O=C(Cn1cnnn1)N1CCc2onc(-c3cccc4ccccc34)c2C1	32µM*	-10%	-4	u
CN(C)C(=O)c1ccccc1Br	i	x	x	x
COc1ccccc1-c1cc(NCc2ccncc2)c2onc(C)c2n1	28µM*	9%[87.6 µM]	-20	42%[87.6 µM]
Cc1nn(-c2ccccc2)c2c1C(C)N(C1CCCN(C(=O)c3ccccc3F)C1)C2=O (stereo unspecified)	x	x	5	x
COc1ccc2[nH]c3c(c2c1)CCNC31CCN(C(=O)C(C)(C)C)CC1	25µM*	-20%[12.5 µM]	-2	59%
SMILES	KDM5B inh	HEK293 viab	IP6K1 inhibitor	SNCA expr inh
Cc1cnc(NC(=O)c2ccc3c(c2)OCCN(c2ccccc2)C3)s1	28µM*	-10%[87.6 µM]	-10	19%[87.6 µM]
CN(C)c1ncc2c(n1)C(C)(C(=O)NCCCn1ccnc1)CCC2 (stereo unspecified)	35µM*	9%[87.6 µM]	-4	5%[87.6 µM]
CC1(C(=O)NCc2cccnc2)CN(Cc2ccccc2)Cc2ccc(N3CCOCC3)nc21 (stereo unspecified)	25µM*	3%	7	-7%
COCCC1(NC(=O)C(C)c2ccccc2)CCN(S(C)(=O)=O)CC1 (stereo unspecified)	i	20µM*	-12	-14%
COCCCNC(=O)Cc1csc2nc(C)c(-c3cc(C)n(-c4ccccc4F)n3)c(=O)n12	28µM*	7%	6	19%
O=C(Nc1ccc(Oc2ccccc2)cc1)O[C@@H]1CO[C@H]2[C@@H]1OC[C@@H]2NS(=O)(=O)c1ccc2ccccc2c1	22µM*	-23%	9	-26%
O=C(O)Cn1ccc2cc(OCCc3cccc(-c4ccc(F)cc4F)c3)cnc21	35µM*	-11%[87.6 µM]	-9	-11%[87.6 µM]
CCOC(=O)[C@@H]1CN([S+](=O)([O-])c2ccccc2)[C@H]2c3ccccc3O[C@@H]12	x	x	4	x
COc1cccc(-c2cc(C(=O)NCc3ccc(F)cc3)c3cnn(C)c3n2)c1	x	x	-7	x
CN(Cc1cccc(N2CCN([S+](=O)([O-])c3cccc4ccccc34)CC2)c1F)[S+](C)(=O)[O-]	x	x	10	x
COCCCNC(=O)C1CCN(c2nccc(Nc3ccccc3F)n2)CC1	x	-2%[12.5 µM]	15	27%
O=C(C1CCCN([S+](=O)([O-])c2cccc(C(F)(F)F)c2)C1)N1CCC(N2CCOCC2=O)CC1 (stereo unspecified)	x	-15%	-1	-6%
COCCn1c(C)nnc1-c1cc(-c2ccnc(OC)c2)ccn1	u	3%[87.6 µM]	-1	-1%[87.6 µM]
CCc1noc(-c2ccn3c(CNC(=O)Cc4cccc(OC)c4)nnc3c2)n1	22µM*	-12%	12	6%
CS(=O)(=O)N[C@H]1C[C@H]2C(=O)Nc3ccc(-c4ccc5c(c4)OCO5)cc3C(=O)N2C1	i	5%[87.6 µM]	1	-18%[87.6 µM]
CN(C)C[C@@H]1CN(c2ccccn2)C[C@H]1NC(=O)c1cccc(C#N)c1	u	-16%	-2	-21%
COC(=O)c1c(NC(C)=O)c2cc(NC3CCCCC3)cnc2n1CC1CCCO1 (stereo unspecified)	u	7%	6	20%
COc1ccc2c(c1)C(CN1CCN(CC(=O)OC(C)(C)C)CC1)=CC(C)(C)CO2	x	x	29	x
C=CCCC(=O)N1[C@@H](c2ccccc2)[C@@H](C(=O)OCC)C[C@]12CCCCN(CCOC)C2=O	x	x	-4	x
COc1ccc(C(=O)NCCn2ccn3nc(-c4ccc(C)c(C)c4)cc3c2=O)cc1	18µM*	-14%	-2	63%
COc1ccc(-c2nc3cc(C)ccc3cc2CN2CCC(NC(C)=O)C2)cc1 (stereo unspecified)	20µM*	-2%	9	-7%
CN1CCC2(C1)CN(Cc1ccccc1)c1ccc(C(=O)NCC[S+](C)(=O)[O-])cc12 (stereo unspecified)	35µM*	10%[87.6 µM]	-4	-6%[87.6 µM]
Cn1ncc2c(C(=O)NCc3cccs3)cc(-c3ccc(Cl)cc3Cl)nc21	x	-18%	4	-2%
COc1cccc(N2C(=O)NC(=NC3CCCCC3)C23CCCN(Cc2ccc(N(C)C)cc2)C3)c1 (stereo unspecified)	i	u	-11	u
O=C(NC1CC1)c1ccc2nnc(Cc3ccc(Cl)cc3)n2c1	x	-10%	-13	-20%
C#CCNC(=O)c1nc(-c2ccc(F)cc2)c2ccccn12	i	-22%[87.6 µM]	30	36%[87.6 µM]
O=C(c1ccc2nc(-c3ccccn3)oc2c1)N1CCCCC1	x	4%[87.6 µM]	-7	u
CC(=O)Nc1cccc(-c2nccc3c(=O)cc(N4CCOCC4)oc23)c1	35µM*	-7%[87.6 µM]	5	9%[87.6 µM]
